# Source: PubChem BioAssay (National Center for Advancing Translational Sciences (NCATS))
# Pf growth 96h = P. falciparum growth inhibition at 96 hours. P. falciparum luciferase reporter growth, 96 h. Potency, µM (series often up to 28.7 µM), for inactives: top-dose activity change, negative = inhibition, usual class: inhibitors. 6.9% of 320,000 active. AID 504834; also: potency is read from the fitted curve at half-maximal effect; % is scaled to controls: 0 for no effect and ±100 for the full control effect
#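 Two parasite generations (96 h, 37 C, 5% CO2) of compound exposure in infected erythrocytes (0.05% parasitemia, 2% hematocrit). Luciferase-reporter P. falciparum; decreased luminescence indicates inhibited growth, aimed at apicoplast-acting delayed death.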
# Cycloheximide cs = counter-screen for Shiga toxin inhibitors: cycloheximide protein synthesis inhibition | cell reporter, cycloheximide protein synthesis inhibition counterscreen | max response, % | 12% of 300,000 active; in the data active = max response mostly above about 13%, no sharp cut-off; inactive = mostly below about 14%; also: read at 38.3 µM for the half of the compounds with a filed dose; 0% is about no effect
# Sm TGR inh = inhibitors of Schistosoma mansoni thioredoxin glutathione reductase. purified TGR, DTNB reduction, TNB absorbance 405 nm. Potency, µM (doses to about 114 µM), without a hit: at the highest dose activity change, negative = inhibition, usual class: inhibitors. AID 485364. 3% of 360,000 active; also: potency is read from the fitted curve at half-maximal effect; % is scaled to controls: 0 for no effect and ±100 for the full control effect; nearly all actives have a fitted effect of over 60% in size
#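 Kinetic colorimetric format: TGR-catalysed, NADPH-driven DTNB reduction monitored via TNB absorbance. Enzyme dispensed at 20 nM; compound exposure 15 min at room temperature before reaction start.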
# Pf growth 48h = inhibits P. falciparum growth in the first generation, 48 h; P. falciparum luciferase growth in erythrocytes, 48 h; Potency, µM (titrated, usually from 28.7 µM), without a hit: at the highest dose activity change, negative = inhibition, hits mostly inhibitors; 5.9% of 310,000 active; also: potency is read from the fitted curve at half-maximal effect; % is scaled to controls: 0 for no effect and ±100 for the full control effect
#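 In quantitative HTS format, infected erythrocytes bearing luciferase-reporter parasites were treated for a single generation at 37 C. Luminescence after adding detection reagent served as the growth measure.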
# Shiga toxin inh = blocks Shiga toxin action in Vero cells | 9.2% of 290,000 active | Vero cells, Shiga toxin protein synthesis inhibition reporter | inhibition, % at 38.7 µM | AID 2315; in the data active = inhibition mostly above about 28%, no sharp cut-off; inactive = mostly below about 43%; also: 0% is about no effect
# NS1 function inh = blocks influenza NS1 protein function; Potency, µM (highest dose often 46.1 µM), for inactives: top-dose activity, positive = more growth; 0.4% of 270,000 active; calls by dose curve; also: potency is read from the fitted curve at half-maximal effect; actives are rising curves; nearly all actives have a fitted effect of over 50% in size
#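 A cell-based growth assay was used: compounds that relieve NS1-induced slow growth of budding yeast raise OD600. Assay medium was yeast nitrogen base with ammonium sulphate and -URA supplement, pH 6.0, with 2% galactose.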
# Starred values were filed as active, the others as inactive; i = inactive; ? = inconclusive; . = no result given; [ ] = remark or other dose. Rows were chosen to be rich in hits. Some 21% of all compounds tested hit in one or more screens of this group. Unless noted, calls follow the shape of the dose curve; as a rule, active = well fitted curve in the direction sought with a large enough effect; inconclusive = small, poorly fitted or top-dose-only effect, or another doubt; inactive = no such curve, though single readings can be large; an effect the other way counts as inactive or inconclusive.
SMILES,Pf growth 96h,Cycloheximide cs,Sm TGR inh,Pf growth 48h,Shiga toxin inh,NS1 function inh
CC1S/C(=N/N=C2CCCCC2)NC1=O (stereo not drawn),i,30*,9%,19%,33,3%
CCCCn1cnc2cc(NCc3ccncc3)ccc21,160%,7,6%,0%,1,-6%
COc1ccccc1NC(=O)c1ccc(COc2ccc3c(c2)CCC3)cc1,?,9,-19%,4%,0,5%
CCNc1ccc(N=Nc2c(C)n(C)n(-c3ccccc3)c2=O)cc1,?,21*,-3%,15%,40,.
O=C(Nc1ccc(N2CCOCC2)cc1)c1cc2ccccc2o1,.,54*,?,104%,76*,0%
COc1ccccc1C(=O)NC(C(=O)NCCc1nc2ccccc2[nH]1)=C(C)C,?,-8,-1%,-23%,-4,4%
Cn1cc(CNC(=O)c2cc(COc3ccc4c(c3)CCCC4)on2)cn1,?,23*,-6%,-2%,16,-17%
O=C(Nc1cccc(S(=O)(=O)N2CCCCC2)c1)c1ccc2ncsc2c1,-4%,86*,5%,12%,89*,4%
COc1ccccc1-c1cc(SC)c(C#N)c(=O)o1,-2%,-1,-13%,-2%,-3,-6%
CCc1cc2c(=O)oc(-c3ccccc3F)nc2s1,-5%,14*,4%,3%,.,-91%
O=C(O)CC1SC(N/N=C/c2ccc(Br)cc2)NC1=O (stereo not drawn),18%,44*,-1%,299%,79*,.
CN(Cc1ccccc1)Cc1c(O)ccc2ccccc12,?,-2,0.89µM*,-4%,12,10%
Fc1ccc(CSc2nnc(Cc3sc(-c4ccccc4)nc3-c3ccccc3)o2)cc1,12µM*,2,-5%,.,-16,4%
Cc1ccc(C)n1-c1ccc(C(=O)NCC2CCCO2)cc1 (stereo not drawn),10µM*,-1,40µM*,-11%,28,16%
COC(=O)c1ccc(NC(=O)CCNS(=O)(=O)c2cccc3nsnc23)cc1,.,.,-5%,.,.,.
Fc1cccc2sc(N3CCCCC3)nc12,9%,54*,3%,88%,57*,-22%
CCN1CCN(c2cc(C)c3cc(NC(=O)Cc4ccccc4OC)ccc3n2)CC1,?,8,-17%,12µM*,-14,5%
Cn1cc(CN2CCC(C(=O)N3CCCCC3)CC2)c(-c2ccccc2F)n1,6%,1,?,-4%,-6,-5%
NC(=O)C1CCN(c2nc(C3CC3)nc3c2nnn3Cc2ccccc2Cl)CC1,-8%[5.75 µM],10,-8%,?,-16,-9%
CC(C)C(=O)NNC(=O)c1ccccn1,13µM*,5,-3%,?,1,-3%
Cc1cccc(NC(=O)N2CCC(N3CCN(Cc4ccccc4)C(=O)C3=O)CC2)c1C,.,.,0%,.,.,.
O=C(N/N=C/c1ccoc1)c1ccc(Br)cc1,?,36*,5%,-24%,36*,4%
COc1cccc(CC2(CO)CCN(S(=O)(=O)c3ccc(OC)cc3OC)CC2)c1,302%,2,-2%,?,-32,-7%
COc1cc2nc(NC(=O)c3ccc(S(=O)(=O)N4CCCC4)cc3)sc2cc1OC,.,.,7%,.,.,.
O=C(NCCSc1ccccn1)c1ccc(Cl)cc1,37%,12,-6%,187%,63*,.
SMILES,Pf growth 96h,Cycloheximide cs,Sm TGR inh,Pf growth 48h,Shiga toxin inh,NS1 function inh
COc1ccccc1NC=C1C(=O)OC(C)(C)OC1=O,?,36*,-2%,33%,82*,-7%
O=C(CCSCc1ccccc1F)N1CCN(c2ccccn2)CC1,?,28*,-21%,27%,79*,-16%
Cc1cc(Br)ccc1NS(=O)(=O)c1c(C)[nH]c(=O)[nH]c1=O,5.2µM*,8,11%,2%,-18,2%
NS(=O)(=O)c1ccc(CCNCC(=O)N2CCC(Cc3ccccc3)CC2)cc1,-4%,-2,-12%,5%,-6,1%
COc1ccc(C(=O)NC2=Nc3ccccc3N=C(C)C2c2ccccc2)cc1 (stereo not drawn),?,44*,-6%,?,190*,-1%
CCOC(=O)c1nnn(-c2nn3nnnc3c3ccccc23)c1C,-29%,2,-12%,0.93µM*,31,-4%
Oc1c(C(c2ccccn2)N2CCCCC2)cc(Cl)c2cccnc12 (stereo not drawn),?,-1,3.5µM*,?,20,.
Cc1cc(NCc2ccccn2)n2nc(C)c(-c3ccc(Cl)cc3)c2n1,2.9µM*,5,5%,1.7µM*,-13,-4%
O=c1[nH]c(=O)n(-c2ccccc2)c(O)c1N=Nc1ccc(Br)cc1,3%,19,-12%,68%,20,.
O=S(=O)(c1ccccc1Br)N(Cc1ccccc1)Cc1ccco1,.,8,.,.,12,.
COc1cc(NC(=S)N2CCc3ccccc3C2)cc(OC)c1,?,9,8%,-16%[5.75 µM],39,.
COc1cccc(CNc2nc3ccccc3n2CCN2CCCCC2)c1OC,5%,-1,-15%,?,4,-4%
CCOC(=O)Nc1ccc2c(c1)N(C(=O)CN1CCN(C)CC1)c1ccccc1CC2,?,-3,-1%,?,.,-2%
Cc1cccc(NC(=O)c2cc(Cl)nc3ccccc23)n1,?,9,16%,?,-4,-7%
CCCS(=O)(=O)c1nc(S(=O)(=O)c2ccc(C)cc2)c(N2CCc3ccccc3C2)s1,?,5,25µM*,2.3µM*,7,10%
O=C(NCc1nnc(SCc2ccc(C(F)(F)F)cc2)n1-c1ccccc1)C12CC3CC(CC(C3)C1)C2,1.7µM*,0,-3%,?,-6,?
O=C(Nc1ccc(CN2CCOCC2)cc1)c1cccs1,0%,27*,?,115%,64*,-2%
O=C1c2ccccc2NC(c2ccc(-c3cccc(F)c3)o2)N1O (stereo not drawn),129%,.,?,89%,.,.
CCOc1cc(/C=C2\NC(=S)N(c3c(C)n(C)n(-c4ccccc4)c3=O)C2=O)ccc1O,29%,-1,-10%,10%,-8,15%
